± gives the standard deviation of the averaged measurements. Of roughly 6,200 targets only a part is listed; those with the largest changes were picked by preference.
Compound: Nc1ncnc2c1ncn2[C@@H]1O[C@H](COP(=O)(O)OP(=O)(O)NP(=O)(O)O)[C@@H](O)[C@H]1O [adenylyl imidodiphosphate]
Test: NP40-soluble protein abundance relative to vehicle (solubility fold change) (ratio); higher = more soluble protein in presence of AMP-PNP
In short: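 Values are fold changes against the detergent-processed vehicle, based on vsn-normalised intensities. Jurkat crude lysate was treated at eight concentrations from 0.1 to 10 mM (10 min at room temperature, then 3 min at 37 °C), solubilised with 0.8% NP40 and benzonase, ultracentrifuged and analysed by TMT-labelled LC-MS/MS over three independent experiments.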

UniProt Q86YS7, sequence (Q86YS7 whole entry): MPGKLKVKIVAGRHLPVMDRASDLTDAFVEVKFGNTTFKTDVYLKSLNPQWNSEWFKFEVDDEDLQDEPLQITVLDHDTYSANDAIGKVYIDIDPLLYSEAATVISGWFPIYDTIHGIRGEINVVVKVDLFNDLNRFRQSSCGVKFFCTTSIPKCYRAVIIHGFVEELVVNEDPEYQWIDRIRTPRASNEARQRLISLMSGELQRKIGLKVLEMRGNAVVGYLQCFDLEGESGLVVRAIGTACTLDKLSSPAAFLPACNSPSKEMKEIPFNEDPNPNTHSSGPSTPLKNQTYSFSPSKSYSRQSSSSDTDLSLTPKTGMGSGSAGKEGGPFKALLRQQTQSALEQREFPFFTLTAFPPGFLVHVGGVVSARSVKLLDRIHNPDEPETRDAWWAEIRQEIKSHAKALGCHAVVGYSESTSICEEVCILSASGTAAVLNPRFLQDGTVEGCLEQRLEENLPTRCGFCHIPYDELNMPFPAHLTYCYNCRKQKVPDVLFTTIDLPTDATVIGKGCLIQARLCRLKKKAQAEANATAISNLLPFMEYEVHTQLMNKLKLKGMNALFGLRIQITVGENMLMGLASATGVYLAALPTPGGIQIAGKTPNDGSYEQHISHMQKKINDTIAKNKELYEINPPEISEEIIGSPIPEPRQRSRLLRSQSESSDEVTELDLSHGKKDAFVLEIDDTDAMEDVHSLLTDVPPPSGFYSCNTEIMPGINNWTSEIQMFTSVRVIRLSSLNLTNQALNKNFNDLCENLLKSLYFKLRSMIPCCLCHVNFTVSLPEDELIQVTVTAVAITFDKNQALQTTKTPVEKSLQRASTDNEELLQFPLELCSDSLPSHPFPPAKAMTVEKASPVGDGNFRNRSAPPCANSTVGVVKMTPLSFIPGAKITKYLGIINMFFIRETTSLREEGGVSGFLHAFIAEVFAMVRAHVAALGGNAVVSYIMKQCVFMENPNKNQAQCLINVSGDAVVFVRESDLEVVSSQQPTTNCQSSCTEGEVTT
UniProt Q14156, sequence (Q14156 whole entry): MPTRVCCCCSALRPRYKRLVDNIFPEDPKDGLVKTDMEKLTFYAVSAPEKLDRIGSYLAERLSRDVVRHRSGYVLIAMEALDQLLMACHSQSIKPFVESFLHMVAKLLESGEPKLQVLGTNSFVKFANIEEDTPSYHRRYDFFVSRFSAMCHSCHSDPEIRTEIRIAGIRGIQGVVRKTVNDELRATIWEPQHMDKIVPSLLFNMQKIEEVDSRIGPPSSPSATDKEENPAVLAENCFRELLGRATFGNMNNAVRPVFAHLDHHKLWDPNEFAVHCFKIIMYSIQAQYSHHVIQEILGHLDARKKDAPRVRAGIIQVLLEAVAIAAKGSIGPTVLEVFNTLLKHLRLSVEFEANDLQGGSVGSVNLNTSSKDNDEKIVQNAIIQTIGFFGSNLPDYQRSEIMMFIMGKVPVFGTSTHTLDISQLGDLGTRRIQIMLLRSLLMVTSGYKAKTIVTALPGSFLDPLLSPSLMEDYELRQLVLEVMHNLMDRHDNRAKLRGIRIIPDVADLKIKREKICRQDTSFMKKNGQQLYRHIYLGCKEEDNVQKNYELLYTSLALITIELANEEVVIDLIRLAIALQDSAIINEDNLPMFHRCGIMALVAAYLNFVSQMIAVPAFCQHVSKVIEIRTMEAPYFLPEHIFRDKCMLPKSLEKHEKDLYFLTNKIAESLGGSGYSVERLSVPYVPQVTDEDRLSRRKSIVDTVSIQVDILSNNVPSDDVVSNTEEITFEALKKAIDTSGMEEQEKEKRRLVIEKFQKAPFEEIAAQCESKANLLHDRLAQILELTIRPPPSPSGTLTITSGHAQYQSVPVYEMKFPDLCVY
UniProt Q8WWW0, sequence (Q8WWW0 whole entry): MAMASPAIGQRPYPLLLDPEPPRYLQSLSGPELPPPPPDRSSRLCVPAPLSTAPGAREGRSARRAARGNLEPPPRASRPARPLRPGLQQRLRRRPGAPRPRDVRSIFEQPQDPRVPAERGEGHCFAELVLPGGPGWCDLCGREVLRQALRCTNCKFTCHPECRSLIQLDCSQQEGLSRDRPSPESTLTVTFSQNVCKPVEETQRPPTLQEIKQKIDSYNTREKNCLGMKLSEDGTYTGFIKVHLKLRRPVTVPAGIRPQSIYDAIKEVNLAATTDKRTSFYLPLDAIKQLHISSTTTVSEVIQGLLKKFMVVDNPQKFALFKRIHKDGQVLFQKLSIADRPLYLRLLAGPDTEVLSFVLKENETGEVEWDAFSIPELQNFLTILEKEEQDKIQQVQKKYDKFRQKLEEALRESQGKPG
UniProt Q8TEM1, sequence (Q8TEM1 whole entry): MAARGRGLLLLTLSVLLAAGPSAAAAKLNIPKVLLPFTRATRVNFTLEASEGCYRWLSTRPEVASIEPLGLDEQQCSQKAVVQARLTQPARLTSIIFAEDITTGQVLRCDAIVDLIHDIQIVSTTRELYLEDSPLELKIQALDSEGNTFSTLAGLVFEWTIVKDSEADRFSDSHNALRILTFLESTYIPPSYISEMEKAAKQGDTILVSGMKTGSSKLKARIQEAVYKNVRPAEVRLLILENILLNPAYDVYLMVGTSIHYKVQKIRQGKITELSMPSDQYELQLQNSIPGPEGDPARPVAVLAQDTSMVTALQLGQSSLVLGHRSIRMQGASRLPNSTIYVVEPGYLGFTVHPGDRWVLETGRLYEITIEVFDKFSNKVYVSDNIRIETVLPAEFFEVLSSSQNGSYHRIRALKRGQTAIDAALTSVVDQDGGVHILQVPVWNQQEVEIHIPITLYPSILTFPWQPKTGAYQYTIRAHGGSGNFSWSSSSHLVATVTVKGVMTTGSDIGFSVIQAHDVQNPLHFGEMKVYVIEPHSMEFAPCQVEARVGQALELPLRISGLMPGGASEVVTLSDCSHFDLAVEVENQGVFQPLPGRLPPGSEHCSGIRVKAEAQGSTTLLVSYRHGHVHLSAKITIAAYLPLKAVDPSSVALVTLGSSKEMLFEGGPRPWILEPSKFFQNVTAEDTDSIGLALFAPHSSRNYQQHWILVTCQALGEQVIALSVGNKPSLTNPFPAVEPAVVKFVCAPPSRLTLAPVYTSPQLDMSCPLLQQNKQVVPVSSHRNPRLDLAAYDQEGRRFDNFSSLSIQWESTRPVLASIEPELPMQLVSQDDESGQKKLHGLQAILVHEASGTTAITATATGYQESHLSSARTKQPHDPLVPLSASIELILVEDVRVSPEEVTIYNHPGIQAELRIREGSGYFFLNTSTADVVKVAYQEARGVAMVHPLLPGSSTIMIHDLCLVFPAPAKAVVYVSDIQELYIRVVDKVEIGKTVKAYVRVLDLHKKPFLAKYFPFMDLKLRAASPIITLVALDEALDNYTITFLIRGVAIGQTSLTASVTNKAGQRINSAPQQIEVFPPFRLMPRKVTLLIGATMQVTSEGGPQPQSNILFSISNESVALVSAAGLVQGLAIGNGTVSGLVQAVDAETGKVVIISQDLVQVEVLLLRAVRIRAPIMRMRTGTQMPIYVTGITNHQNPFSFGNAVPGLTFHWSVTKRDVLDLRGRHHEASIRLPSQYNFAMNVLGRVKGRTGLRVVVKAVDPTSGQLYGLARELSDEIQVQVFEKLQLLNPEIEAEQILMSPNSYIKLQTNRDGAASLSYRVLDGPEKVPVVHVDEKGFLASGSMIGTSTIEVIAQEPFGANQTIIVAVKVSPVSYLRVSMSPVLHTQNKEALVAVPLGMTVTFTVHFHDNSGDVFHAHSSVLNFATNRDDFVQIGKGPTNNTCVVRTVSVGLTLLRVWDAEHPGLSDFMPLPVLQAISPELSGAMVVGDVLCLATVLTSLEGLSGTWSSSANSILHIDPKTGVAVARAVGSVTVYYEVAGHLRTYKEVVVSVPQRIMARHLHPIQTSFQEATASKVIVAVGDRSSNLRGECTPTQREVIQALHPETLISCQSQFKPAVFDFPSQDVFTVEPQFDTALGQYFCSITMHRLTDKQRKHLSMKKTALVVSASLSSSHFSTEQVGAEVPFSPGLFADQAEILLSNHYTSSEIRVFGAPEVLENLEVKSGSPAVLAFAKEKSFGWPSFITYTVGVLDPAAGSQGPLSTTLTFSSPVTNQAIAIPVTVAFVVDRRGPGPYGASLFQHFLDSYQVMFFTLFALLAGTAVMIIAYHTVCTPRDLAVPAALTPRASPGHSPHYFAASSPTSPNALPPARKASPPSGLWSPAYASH
UniProt Q8WZ82, sequence (Q8WZ82 whole entry): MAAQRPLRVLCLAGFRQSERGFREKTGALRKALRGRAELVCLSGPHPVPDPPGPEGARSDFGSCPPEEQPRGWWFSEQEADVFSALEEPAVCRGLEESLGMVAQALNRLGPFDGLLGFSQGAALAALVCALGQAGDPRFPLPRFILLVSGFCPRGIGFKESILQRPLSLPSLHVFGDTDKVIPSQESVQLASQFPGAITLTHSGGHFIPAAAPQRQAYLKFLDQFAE
UniProt Q8N8A6, sequence (Q8N8A6 whole entry): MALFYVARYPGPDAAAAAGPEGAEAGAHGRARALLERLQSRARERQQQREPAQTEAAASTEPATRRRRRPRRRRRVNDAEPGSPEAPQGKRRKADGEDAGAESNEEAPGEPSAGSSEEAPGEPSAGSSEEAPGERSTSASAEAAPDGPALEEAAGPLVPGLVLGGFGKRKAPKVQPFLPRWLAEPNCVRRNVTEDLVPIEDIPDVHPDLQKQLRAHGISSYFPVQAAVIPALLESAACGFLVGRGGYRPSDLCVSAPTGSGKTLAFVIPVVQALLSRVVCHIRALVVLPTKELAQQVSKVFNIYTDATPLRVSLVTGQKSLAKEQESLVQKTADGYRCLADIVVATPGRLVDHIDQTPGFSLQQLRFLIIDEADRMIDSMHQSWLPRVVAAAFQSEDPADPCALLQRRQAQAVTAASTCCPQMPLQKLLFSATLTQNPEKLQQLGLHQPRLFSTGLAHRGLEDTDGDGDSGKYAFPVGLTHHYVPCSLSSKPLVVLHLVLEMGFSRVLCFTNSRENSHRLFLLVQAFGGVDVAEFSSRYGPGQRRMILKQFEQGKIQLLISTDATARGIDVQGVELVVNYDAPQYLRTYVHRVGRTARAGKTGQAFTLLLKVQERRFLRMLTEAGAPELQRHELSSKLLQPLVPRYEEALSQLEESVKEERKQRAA

Target	NP40-soluble protein abundance (concentration: 1mM)	NP40-soluble protein abundance (concentration: 2mM)	NP40-soluble protein abundance (concentration: 4mM)	NP40-soluble protein abundance (concentration: 6mM)	NP40-soluble protein abundance (concentration: 8mM)	NP40-soluble protein abundance (concentration: 10mM)
UniProt Q86YS7	0.973 ± 0.015	0.97 ± 0.016	0.982 ± 0.017	0.942 ± 0.012	0.919 ± 0.015	0.948 ± 0.018
UniProt Q5M775|Q5M775-2|Q5M775-3|Q5M775-4|Q5M775-5	0.945 ± 0.062	0.89 ± 0.032	0.95 ± 0.05	1.04 ± 0.032	1.01 ± 0.031	0.992 ± 0.059
UniProt Q14156|Q14156-2	0.9764 ± 0.0041	0.961 ± 0.041	0.9737 ± 0.0064	0.952 ± 0.023	0.973 ± 0.015	0.953 ± 0.018
DDX51 (UniProt Q8N8A6)	1.06 ± 0.018	1.09 ± 0.02	1.15 ± 0.059	1.2 ± 0.038	1.24 ± 0.033	1.423 ± 0.014
DARS2 (UniProt Q6PI48)	0.939 ± 0.049	0.861 ± 0.12	0.924 ± 0.016	0.918 ± 0.036	0.942 ± 0.021	0.89 ± 0.012
UniProt Q8WWW0|Q8WWW0-2	0.9981 ± 0.0063	0.996 ± 0.033	1.02 ± 0.018	1.03 ± 0.039	1.02 ± 0.029	1.03 ± 0.052
PMVK (UniProt Q15126)	0.948 ± 0.0098	0.931 ± 0.018	0.973 ± 0.045	1.04 ± 0.07	1.04 ± 0.061	1.02 ± 0.052
ERCC6L (UniProt Q2NKX8)	0.998 ± 0.022	1.01 ± 0.036	0.993 ± 0.04	0.95 ± 0.032	0.942 ± 0.045	0.949 ± 0.064
NUP210 (UniProt Q8TEM1)	0.992 ± 0.025	0.952 ± 0.025	0.975 ± 0.021	0.972 ± 0.037	1.01 ± 0.029	0.986 ± 0.044
UniProt Q5T011|Q5T011-5	0.882 ± 0.14	0.91 ± 0.071	0.912 ± 0.076	0.864 ± 0.16	0.809 ± 0.045	0.803 ± 0.056
OVCA2 (UniProt Q8WZ82)	1.01 ± 0.018	0.992 ± 0.052	1.01 ± 0.062	0.981 ± 0.018	1.01 ± 0.041	0.999 ± 0.03
USP34 (UniProt Q70CQ2)	0.958 ± 0.032	0.925 ± 0.044	0.955 ± 0.026	0.885 ± 0.021	0.877 ± 0.033	0.873 ± 0.014
UniProt Q7L4P6|Q7L4P6-2	1.21 ± 0.13	1.37 ± 0.095	1.2 ± 0.15	1.14 ± 0.16	1.03 ± 0.043	1.23 ± 0.19
